PP1 inh = blocks human PP1-alpha phosphatase, a PP5 counter-screen | purified PP1alpha, OMFP fluorescence | inhibition, % at 6.7 µM | 320,000 tested, 0.9% active;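 active = inhibition above the mean inhibition of all tested compounds plus 3 SD, computed separately for each screening campaign, cut at about 15% in these data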
TMEM16A act = mouse TMEM16A channel activation, primary screen; AID 623877; 340,000 tested, 0.3% active; HEK293 TMEM16A/YFP-H148Q/I152L, iodide quench fluorescence; hits give low values; B-score at 10 µM;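 active = fluorescence-ratio B-score plate-corrected deviation score at least 3 library SD below zero, with starting fluorescence score within 5 deviations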;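 note: channel opened by trigger with iodide after compound preincubation; score built on the fluorescence ratio of max minus min over baseline; more negative score means more quench and so TMEM16A activation or potentiation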
ANO1 block = blocks the mouse calcium-activated chloride channel TMEM16A; Q8BHY3; HEK293 TMEM16A/YFP iodide influx fluorescence, ionomycin; normalized B-score (activity score, 25-100; higher = stronger inhibition) at 10 µM; 310,000 tested, 1.2% active;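 active = ratio plate-corrected score three or more library SD toward inhibition, starting fluorescence score within five deviations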;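 note: score derived from kinetic fluorescence span divided by baseline fluorescence per well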
PP5 primary = inhibitors of human protein phosphatase 5 (PP5); P53041; purified PP5c, OMFP substrate fluorescence; inhibition, % at 6.7 µM; 320,000 tested, 0.18% active; AID 1987;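 active = inhibition above the campaign's mean inhibition across all tested compounds plus 3 SD, cut at about 9.5% in these data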;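 note: 0% = DMSO only and 100% = 100 µM cantharidin control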
Target sequence (P53041 whole entry, looked up): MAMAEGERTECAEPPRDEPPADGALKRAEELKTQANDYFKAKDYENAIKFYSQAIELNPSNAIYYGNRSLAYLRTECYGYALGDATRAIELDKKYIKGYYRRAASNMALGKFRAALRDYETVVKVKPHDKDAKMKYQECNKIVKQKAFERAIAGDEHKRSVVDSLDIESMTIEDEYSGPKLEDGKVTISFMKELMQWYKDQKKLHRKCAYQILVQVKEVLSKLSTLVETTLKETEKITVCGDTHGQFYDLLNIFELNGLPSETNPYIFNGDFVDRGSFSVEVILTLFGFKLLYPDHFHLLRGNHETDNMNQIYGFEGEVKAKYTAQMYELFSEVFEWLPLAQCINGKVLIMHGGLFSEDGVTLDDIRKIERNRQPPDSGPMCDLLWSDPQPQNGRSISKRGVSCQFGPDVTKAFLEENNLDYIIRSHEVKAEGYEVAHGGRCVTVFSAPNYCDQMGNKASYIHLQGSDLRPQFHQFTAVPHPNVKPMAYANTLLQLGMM
PREPL inh = inhibitors of human prolyl oligopeptidase-like enzyme PREPL; recombinant PREPL, fluorescence polarization activity-based probe; inhibition, % at 5.96 µM; 320,000 tested, 0.68% active; AID 2751; in the data active = inhibition above about 43%;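 note: 0% = enzyme with DMSO and 100% = wells lacking enzyme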
FID counter = fluorescent intercalator displacement, NS3 helicase counter-screen | DNA fluorescent intercalator displacement, fluorescence | inhibition, % at 7.9 µM | 290,000 tested, 0.17% active; in the data active = inhibition above about 37%;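 note: 0% = vehicle and 100% = reference compound; higher means more ethidium bromide displaced from hairpin DNA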
TMEM16A reconf = reconfirmed blocker of mouse TMEM16A calcium-activated chloride channel. HEK293 TMEM16A/YFP-H148Q, iodide quench fluorescence; ionomycin added to raise cell calcium. 2,300 tested, 39% active. AID 652189. inhibition, % at 10 µM. shares compounds with ANO1 block;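 active = mean duplicate percent inhibition, scaled so buffer wells are 0 and the reference blocker 100, over three buffer SD above buffer mean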
HEK293 Ca mobil = alters calcium mobilization in TMEM16A HEK293 cells, counter-screen; calcium response (% of ionomycin), % at 10 µM; TMEM16A/YFP HEK293, Fluo4 calcium mobilization; shares compounds with ANO1 block; 2,300 tested, 2% active;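 active = duplicate-averaged calcium signal over 20% of the ionomycin maximum, relative to buffer baseline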;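 note: each well's signal is peak minus trough fluorescence divided by its pre-addition baseline; 0% = buffer wells and 100% = ionomycin wells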
Parental YFP cnt = acts in parental YFP-HEK293 cells lacking TMEM16A, counter-screen; shares compounds with ANO1 block; YFP ratio F(max-min)/F0 at 10 µM; 2,300 tested, under 10 active; iodide YFP quench, ionomycin;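 active = yellow fluorescent protein signal ratio exceeding the buffer control mean by over 5 SD of those controls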;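 note: ratio is mean of duplicate wells from kinetic YFP trace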
ClC-1 inh = selectivity of TMEM16A inhibitors: inhibition of rat ClC-1 chloride channel | AID 652236 | shares compounds with ANO1 block | 2,300 tested, under 10 active | CHO ClC-1-YFP, iodide influx fluorescence quench; iodide control reads 0, buffer control 100 | ratio percent, % at 10 µM;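 active = duplicate-mean ratio percent above the mean of iodide-only control wells, which defines zero, plus 5 of their SD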;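 note: higher percent means stronger block of ClC-1 iodide influx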
The depositor's hits bear a star; i = inactive; . = no result given. The list is not random: actives were taken first. Their share in the collection is about 2.7%.

SMILES	PP1 inh	TMEM16A act	ANO1 block	PP5 primary	PREPL inh	FID counter	TMEM16A reconf	HEK293 Ca mobil	Parental YFP cnt	ClC-1 inh
COc1cccc(C(=O)NNC(=O)c2ccc3ccccc3c2O)c1	-3	i	i	-2	12	.	.	.	.	.
CCOC(=O)N1CCN(c2ccc(C(=O)c3ccccc3)cc2F)CC1	0	i	100*	-1	6	-25	23%*	i	-1.1	-9
CSc1ccccc1NC(=O)C(C)N(C)CC(=O)N1CCN(Cc2ccccc2)CC1 (stereo not drawn)	.	i	.	.	.	.	.	.	.	.
Cn1c(=S)[nH]c2[nH]c(=O)cnc2c1=O	-2	i	i	-2	-6	-2	.	.	.	.
O=C(C1CCN(S(=O)(=O)Cc2ccccc2)CC1)N1CCN(c2ncccn2)CC1	2	i	i	4	3	-16	.	.	.	.
COc1ccc(C)cc1NC(=O)c1ccc(NS(=O)(=O)c2cccs2)cc1	3	i	i	2	15	-21	.	.	.	.
O=C(c1ccc(S(=O)(=O)N2CCCCCC2)cc1)N1CCCC(C(F)(F)F)C1 (stereo not drawn)	-2	i	i	0	2	.	.	.	.	.
COc1ccc(C(=O)C2CN(c3ccccc3)CC2c2ccc(Cl)cc2)cc1 (stereo not drawn)	0	i	25*	1	-4	1	i	i	-1.1	-6
N#CNC(=Nc1ccccc1)SCc1ccc(C(=O)O)cc1	-5	i	i	1	2	-1	.	.	.	.
Cn1c(=O)[nH]c(=O)c2c1nc(Br)n2Cc1cccc(Br)c1	3	i	i	1	-62	-18	.	.	.	.
COc1ccc(N2CCN(C(=O)COC(=O)c3oc4ccccc4c3C)CC2)cc1	0	i	.	3	27	.	.	.	.	.
Cc1cc(C)n(C(=O)c2ccc(S(=O)(=O)NCC3CCCO3)cc2)n1 (stereo not drawn)	-4	i	i	-2	-3	-3	i	i	-1.2	-7
CCCCOc1ncnc2c1[nH]c1ccc(F)cc12	-3	i	25*	4	16	-3	i	i	-0.94	-20
CC(C)C1Cc2c(sc3[nH]c(=S)n(Cc4ccccc4)c(=O)c23)CO1 (stereo not drawn)	-4	i	100*	2	6	-6	i	i	-0.85	-2
COc1ccc([C@@]23Oc4cc(OC)cc(OC)c4[C@]2(O)[C@H](O)[C@H](C(=O)N(C)C)[C@H]3c2ccccc2)cc1	.	i	.	.	.	.	.	.	.	.
CCOC(=O)/C=C1/N(C)c2ccccc2C1(C)C	-1	i	i	2	-3	-3	.	.	.	.
Cc1ccc(C(=O)Nc2nc(=O)n(C(=O)c3ccccc3C)s2)cc1	-4	i	25*	3	-8	-28	26%*	i	-0.97	-10
COc1ccccc1-c1nc(C#N)c(N2CCC(Cc3ccccc3)CC2)o1	3	i	100*	5	25	-21	i	i	-1.1	-15
Cc1ccc(-n2c(SCc3ccc([N+](=O)[O-])cc3)nc3ccccc3c2=O)cc1	-4	i	25*	-1	-17	3	i	i	-0.85	-10
O=C(c1cc(-c2cccs2)nn1-c1ccccc1)N1CCN(S(=O)(=O)c2ccccc2)CC1	9	i	i	1	-4	.	.	.	.	.
COc1ccc(CN(CC(=O)NCCc2ccccc2)C(=O)CCC(=O)Nc2cc(C)ccn2)cc1	-4	i	i	3	-11	-31	.	.	.	.
CC(C)CN(C(=O)CSc1nc(N)cc(N)n1)C1CCS(=O)(=O)C1 (stereo not drawn)	.	i	.	.	9	.	.	.	.	.
